Assay outcomes as filed in PubChem.
S1P4 antagonist = human S1P4 receptor antagonism | S1P4-expressing cells, antagonist mode, reporter read-out | inhibition, % at 4.98 µM | 220,000 tested, 0.26% active; in the data active means inhibition above about 29%;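 further: 0% = wells stimulated with agonist and 100% = vehicle wells without agonist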
Target sequence (O95977 whole entry, looked up): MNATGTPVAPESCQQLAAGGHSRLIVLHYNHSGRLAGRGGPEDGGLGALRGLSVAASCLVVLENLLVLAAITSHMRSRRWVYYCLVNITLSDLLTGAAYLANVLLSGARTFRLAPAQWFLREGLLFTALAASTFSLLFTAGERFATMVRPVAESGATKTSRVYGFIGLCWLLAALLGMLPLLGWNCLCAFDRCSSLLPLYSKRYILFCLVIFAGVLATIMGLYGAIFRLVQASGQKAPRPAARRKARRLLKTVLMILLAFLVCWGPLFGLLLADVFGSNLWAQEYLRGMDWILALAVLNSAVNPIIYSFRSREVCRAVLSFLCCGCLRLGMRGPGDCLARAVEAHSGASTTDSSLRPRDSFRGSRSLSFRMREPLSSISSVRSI
S1P3 antagonist = S1P3 (human) receptor antagonism | Q99500 | CHO S1P3 NFAT-BLA reporter, FRET fluorescence, antagonist mode | inhibition, % at 4.98 µM | 170,000 tested, 0.27% active;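 active means inhibition above the plate cutoff, the mean inhibition of test wells on that plate plus 3 SD, cut at about 28% in these data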;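 further: cells challenged with S1P at its EC80 of 0.8 µM; blue over green emission ratio from cleaved BLA substrate after 4 h stimulation; 0% = S1P-stimulated wells and 100% = unstimulated DMSO-only wells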
HSF1 inh = HSF1 inhibition; NIH3T3-HGL HSE-luciferase, MG132-induced, luminescence 8 h; hits give low values; activity change, negative = inhibition, % at 7.5 µM (by protocol); 300,000 tested, 0.77% active; AID 2098;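 active means more than half of replicate wells show activity change below -50%, luminescence cut by over half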;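 further: luciferase reports HSF-1 transcriptional activity via heat shock element; 0% = median of DMSO wells and -100% = zero luminescence signal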
HSF-1 act = increases HSF-1 driven luciferase reporter signal. NIH3T3-HGL HSF-1 luciferase reporter, MG132, 8 h; 100% = twice DMSO control signal. activation, % at 9 µM. 300,000 tested, 1.7% active. AID 504408;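 active means mean replicate activation of at least 50% with a set share of replicates each reaching 50%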;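 further: 0% = median of the neutral control wells and 100% = twice that signal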
S1P4 agonist = activates the human S1P4 receptor | AID 1509 | 220,000 tested, 0.35% active | O95977 | S1P4-expressing cell line, agonist reporter assay | activation, % at 4.98 µM; in the data active means activation above about 11%;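 further: 0% = DMSO vehicle and 100% = reference agonist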
Hsp70 act = transcriptional activators of Hsp70; 200,000 tested, 0.04% active; HeLa Hsp70 promoter luciferase reporter, luminescence; scaled: vehicle 0, proteasome-inhibitor control 100%; AID 1203; activation, % at 10 µM;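 active means activation above the mean across all tested compounds plus 3 SD, cutoff set per campaign, cut at about 5.5% in these data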;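 further: 100% = MG132 at 30 µM as the positive control and 0% = DMSO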
Starred values were filed as active, the others as inactive; . = no result given. The list is not random: actives were taken first. Their share in the collection is about 2.9%.

SMILES	S1P4 antagonist	S1P3 antagonist	HSF1 inh	HSF-1 act	S1P4 agonist	Hsp70 act
Cn1c(O)c(C=Nc2ccc(Br)cc2)sc1=O	-1	-4	24	58*	0	0
O=[N+]([O-])c1cc([N+](=O)[O-])c(Oc2c(F)cccc2F)cc1NN1CCCCC1	.	.	30	62*	.	.
Cc1cccc2c(C(=O)N3CCN(c4ccccn4)CC3)cc(-c3cccc(Br)c3)nc12	.	.	-79*	-84	.	.
COc1cccc(N(CC(=O)Nc2cccnc2)S(C)(=O)=O)c1	0	-9	-81*	-85	2	0
Cc1ccc(OCc2ccc(-c3ccccc3)cc2)c([N+](=O)[O-])n1	.	.	15	23	.	.
CN1CCN(c2nc(-c3ccc(C(C)(C)C)cc3)nc3ccccc23)CC1	.	.	-80*	-84	.	.
Cc1ccc(OCc2cc(C(=O)N3CCN(CC(=O)NC(C)C)CC3)no2)cn1	.	.	-1	-4	.	.
O=C(NP(=O)(N1CCCC1)N1CCCC1)C1=C(N2CCOCC2)/C(=C/c2cccc([N+](=O)[O-])c2)CC1	-26	-8	22	21	2	0
Cc1ccc(-c2nnc(SCC(=O)N/N=C/c3c(C)nn(-c4ccccc4)c3C)n2-c2ccccc2)cc1	-13	-5	7	18	1	0
CCOC(=O)c1c(N2C(=O)C3C4C=CC(O4)C3C2=O)sc2c1CCCC2 (stereo unspecified)	-3	.	68	104*	0	0
COc1ccc(NC(=S)N2CCc3ccccc32)cc1OC	.	.	10	23	.	.
CCOC(=O)c1nnc(-c2ccccc2)nc1Sc1ccccc1Cl	-17	.	130	159*	-2	0
COC(=O)c1ccc(CSc2nc3ccccc3c(=O)n2CC(C)C)o1	-8	.	36	71*	-1	0
CCCCN(C)CCNC(=O)c1cn(C)c(=O)c2c1c1ccccc1n2C	.	.	1	-8	.	.
Cc1ccc(C(=O)CNc2ccc(Cl)cc2)cc1	-6	1	30	36	0	0
O=C(CCn1c(=O)oc2ccccc21)N1CCCCCC1	-12	-10	13	31	-3	0
c1ccc(Nc2nc3ccccc3[nH]2)nc1	-2	-13	14	62*	1	0
COc1ccc(CNCc2cccc3ccccc23)cc1	.	.	-4	3	.	.
Cc1ccc(OCC(=O)c2cc(C)n(-c3ccccc3)c2C)c([N+](=O)[O-])n1	-6	4	-62*	-65	1	-1
CC(Cc1ccco1)NC(=O)c1ccc(C(F)(F)F)cc1 (stereo unspecified)	.	.	33	66*	.	.
COC(=O)c1ccccc1NC(=O)CSc1nc(C)cc(C)n1	12	9	1	-8	-2	0
O=C(O)c1ccc(N/N=C/c2cn(Cc3ccc(F)cc3)c3ccccc23)cc1	18	10	-69*	-74	-1	.
COc1ccc(CCN(C)CCc2ccc(OC)c(OC)c2)cc1OC	.	.	-2	-3	.	.
Cc1cc(Cl)ccc1OC(C)C(=O)NCCCn1ccnc1 (stereo unspecified)	-6	-17	3	30	1	0
O=C1/C(=C/c2ccco2)CCC1C1CCCC1 (stereo unspecified)	-12	-10	42	61*	2	0
SMILES	S1P4 antagonist	S1P3 antagonist	HSF1 inh	HSF-1 act	S1P4 agonist	Hsp70 act
O=C(Cn1cc(C(=O)c2ccco2)c2ccccc21)NC1CCCCC1	-11	-12	-87*	-90	0	0
CCOC(=O)c1ccc(N=Cc2c(O)c3ccccc3oc2=O)cc1	.	.	-17	-15	.	.
COc1ccc(NC(=O)C(=O)NCC(c2ccco2)N2CCc3ccccc3C2)cc1OC (stereo unspecified)	.	.	-2	-8	.	.
Cc1cc(N2C(=O)c3ccc(C(=O)Nc4ccc(CC(=O)O)cc4)cc3C2=O)no1	.	.	3	1	.	.
N#CC1=C(N)Oc2cc3c(cc2C1c1ccc(Cl)cc1)OCO3 (stereo unspecified)	-1	72*	-7	-1	0	0
COc1ccccc1NC(=O)Cn1c(=O)c(N(C)C)c(N)n(C)c1=O	-13	-1	-71*	-76	0	0
COc1cc(Cl)c(C)cc1NC(=O)CSc1ccc(C)cc1	5	.	38	80*	-1	0
Cn1c(=O)c(C(=O)CN2CCOCC2)c(N)n(Cc2ccccc2)c1=O	-12	16	-28	-44	1	0
Cc1ccc(-n2nc3c(=O)n(C(C)C(=O)NCc4ccccc4Cl)nc(C)c3c2C)cc1 (stereo unspecified)	.	.	37	69*	.	.
COCc1cc(CN2CCN(C)CC2)c(O)c2ncccc12	-6	.	-2	-7	-4	0
